# According to the supplement of paper PMC4022240:
# ± gives the standard deviation.
# B1: H4 1-13 Sph G R G K G G Kac G L G K G (peptide)
# chain: SGRGKGGKGLGKG
# B2: H4 8-19 K G L G K G G A Kac R H R K (peptide)
# chain: KGLGKGGAKRHRK
# B3: H4 1-13 Sph G Rme G K G G K G L G K G (peptide)
# chain: SGRGKGGKGLGKG
# B4: H4 1-13 Sph G Rme2a G K G G K G L G K G (peptide)
# chain: SGRGKGGKGLGKG
# B5: H4 8-19 Kac G L G Kac G G A Kac R H R K (peptide)
# chain: KGLGKGGAKRHRK
# B6: H4 8-19 K G L G K G G A Kac Rme2a H R K (peptide)
# chain: KGLGKGGAKRHRK
# B7: H4 8-19 K G L G K G G A K Rme2a H R K (peptide)
# chain: KGLGKGGAKRHRK
# B8: H4 1-13 Sph G R G K G G K G L G K G (peptide)
# chain: SGRGKGGKGLGKG
# B9: H4 8-19 K G L G Kac G G A K R H R K (peptide)
# chain: KGLGKGGAKRHRK
# B10: H4 8-19 K G L G K G G A Kac Rme2s H R K (peptide)
# chain: KGLGKGGAKRHRK
# B11: H4 8-19 Kac G L G K G G A K R H R K (peptide)
# chain: KGLGKGGAKRHRK
# Key:
# Assay in all cases: peptide microarray binding signal (635 nm), min-max normalized on array (fraction of array maximum); higher = stronger binding
# [1] = target: T1, HaloTag-ATRX ADD domain (163-292)
# T1 chain: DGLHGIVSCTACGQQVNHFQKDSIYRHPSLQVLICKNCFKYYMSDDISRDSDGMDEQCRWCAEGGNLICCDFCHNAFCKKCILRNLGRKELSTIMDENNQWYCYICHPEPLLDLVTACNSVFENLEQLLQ
# Outline: (§1)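 Two probe formats were used for 1 h at 4°C: biotin-labelled HaloTag reader fusions (10 nM to 1 μM) with streptavidin-Alexa Fluor 647, and rabbit histone antibodies (1:10,000 to 1:2,000) with anti-rabbit Alexa 647. Both were applied to nitrocellulose arrays of histone 13-mer peptide–cellulose conjugates printed in triplicate with a Cy3 tracer and blocked overnight at 4°C. Signal was read at 635 nm and misprints at 532 nm on an Axon GenePix 4000B. Binding signal is expressed as the triplicate-spot mean intensity, min-max scaled for each library.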
# [2] = target: HaloTag-ING2 PHD (mouse Ing2 200-280)
# Outline: as §1
# [3] = target: anti-H3K4me3 antibody ab8580
# Outline: as §1
# [4] = target: anti-H3K9me3 antibody ab8898
# Outline: as §1
# [5] = peptide region: H4 1-13, peptide modifications: H4S1ph H4K8ac, binder concentration: 1:2,000 dilution
# [6] = peptide region: H4 1-13, peptide modifications: H4S1ph H4K8ac, binder concentration: 1:10,000 dilution
# [7] = peptide region: H4 8-19, peptide modifications: H4K16ac, binder concentration: 1:2,000 dilution
# [8] = peptide region: H4 8-19, peptide modifications: H4K16ac, binder concentration: 1:10,000 dilution
# [9] = peptide region: H4 1-13, peptide modifications: H4S1ph H4R3me1, binder concentration: 1:2,000 dilution
# [10] = peptide region: H4 1-13, peptide modifications: H4S1ph H4R3me1, binder concentration: 1:10,000 dilution
# [11] = peptide region: H4 1-13, peptide modifications: H4S1ph H4R3me2a, binder concentration: 1:2,000 dilution
# [12] = peptide region: H4 1-13, peptide modifications: H4S1ph H4R3me2a, binder concentration: 1:10,000 dilution
# [13] = peptide region: H4 8-19, peptide modifications: H4K8ac H4K12ac H4K16ac, binder concentration: 1:2,000 dilution
# [14] = peptide region: H4 8-19, peptide modifications: H4K16ac H4R17me2a, binder concentration: 1:2,000 dilution
# [15] = peptide region: H4 8-19, peptide modifications: H4R17me2a, binder concentration: 1:2,000 dilution
# [16] = peptide region: H4 8-19, peptide modifications: H4R17me2a, binder concentration: 1:10,000 dilution
# [17] = peptide region: H4 1-13, peptide modifications: H4S1ph, binder concentration: 1:2,000 dilution
# [18] = peptide region: H4 1-13, peptide modifications: H4S1ph, binder concentration: 1:10,000 dilution
# [19] = peptide region: H4 8-19, peptide modifications: H4K12ac, binder concentration: 1:2,000 dilution
# [20] = peptide region: H4 8-19, peptide modifications: H4K12ac, binder concentration: 1:10,000 dilution
# [21] = peptide region: H4 8-19, peptide modifications: H4K16ac H4R17me2s, binder concentration: 1:2,000 dilution
# [22] = peptide region: H4 8-19, peptide modifications: H4K8ac, binder concentration: 1:2,000 dilution
# [23] = peptide region: H4 8-19, peptide modifications: H4K8ac, binder concentration: 1:10,000 dilution
binder,measurement,setting,value
B1,peptide microarray binding signal,"[1]; peptide region: H4 1-13, peptide modifications: H4S1ph H4K8ac, binder concentration: 50 nM",0.00445 ± 0.00043
same,peptide microarray binding signal,"[1]; peptide region: H4 1-13, peptide modifications: H4S1ph H4K8ac, binder concentration: 500 nM",0.0149 ± 0.0018
same,peptide microarray binding signal,"[2]; peptide region: H4 1-13, peptide modifications: H4S1ph H4K8ac, binder concentration: 10 nM",0.00251 ± 3.8e-05
same,peptide microarray binding signal,"[2]; peptide region: H4 1-13, peptide modifications: H4S1ph H4K8ac, binder concentration: 100 nM",0.00503 ± 0.00084
same,peptide microarray binding signal,[3]; [5],0.000359 ± 1.8e-05
same,peptide microarray binding signal,[3]; [6],0.000742 ± 1.3e-05
same,peptide microarray binding signal,[4]; [5],0.000332 ± 6.7e-06
same,peptide microarray binding signal,[4]; [6],0.000577 ± 6.2e-06
B2,peptide microarray binding signal,"[1]; peptide region: H4 8-19, peptide modifications: H4K16ac, binder concentration: 50 nM",0.00483 ± 0.00015
same,peptide microarray binding signal,"[1]; peptide region: H4 8-19, peptide modifications: H4K16ac, binder concentration: 500 nM",0.0126 ± 0.00055
same,peptide microarray binding signal,"[2]; peptide region: H4 8-19, peptide modifications: H4K16ac, binder concentration: 10 nM",0.00388 ± 8.9e-05
same,peptide microarray binding signal,"[2]; peptide region: H4 8-19, peptide modifications: H4K16ac, binder concentration: 100 nM",0.0106 ± 0.0026
same,peptide microarray binding signal,[3]; [7],0.00238 ± 0.00047
same,peptide microarray binding signal,[3]; [8],0.002 ± 4.9e-05
same,peptide microarray binding signal,[4]; [7],0.00181 ± 6e-05
same,peptide microarray binding signal,[4]; [8],0.00127 ± 3.4e-05
B3,peptide microarray binding signal,"[1]; peptide region: H4 1-13, peptide modifications: H4S1ph H4R3me1, binder concentration: 50 nM",0.00467 ± 0.00075
same,peptide microarray binding signal,"[1]; peptide region: H4 1-13, peptide modifications: H4S1ph H4R3me1, binder concentration: 500 nM",0.0107 ± 0.00059
same,peptide microarray binding signal,"[2]; peptide region: H4 1-13, peptide modifications: H4S1ph H4R3me1, binder concentration: 10 nM",0.00149
same,peptide microarray binding signal,"[2]; peptide region: H4 1-13, peptide modifications: H4S1ph H4R3me1, binder concentration: 100 nM",0.00276 ± 6.8e-05
same,peptide microarray binding signal,[3]; [9],0.000132 ± 1.5e-06
same,peptide microarray binding signal,[3]; [10],0.000742 ± 1.3e-05
same,peptide microarray binding signal,[4]; [9],0.000347 ± 7e-06
same,peptide microarray binding signal,[4]; [10],0.000577 ± 1.2e-05
B4,peptide microarray binding signal,"[1]; peptide region: H4 1-13, peptide modifications: H4S1ph H4R3me2a, binder concentration: 50 nM",0.00605 ± 0.001
same,peptide microarray binding signal,"[1]; peptide region: H4 1-13, peptide modifications: H4S1ph H4R3me2a, binder concentration: 500 nM",0.0165 ± 0.0018
same,peptide microarray binding signal,"[2]; peptide region: H4 1-13, peptide modifications: H4S1ph H4R3me2a, binder concentration: 10 nM",0.00334 ± 4.8e-05
same,peptide microarray binding signal,"[2]; peptide region: H4 1-13, peptide modifications: H4S1ph H4R3me2a, binder concentration: 100 nM",0.00794 ± 0.0014
same,peptide microarray binding signal,[3]; [11],0.00225 ± 0.00023
same,peptide microarray binding signal,[3]; [12],0.00194 ± 6.3e-05
same,peptide microarray binding signal,[4]; [11],0.000982 ± 4.2e-05
same,peptide microarray binding signal,[4]; [12],0.00104 ± 1.1e-05
B5,peptide microarray binding signal,"[1]; peptide region: H4 8-19, peptide modifications: H4K8ac H4K12ac H4K16ac, binder concentration: 500 nM",0.000476 ± 4.9e-06
same,peptide microarray binding signal,"[2]; peptide region: H4 8-19, peptide modifications: H4K8ac H4K12ac H4K16ac, binder concentration: 100 nM",7.09e-05 ± 1.5e-06
same,peptide microarray binding signal,[3]; [13],1.89e-05 ± 2.2e-07
same,peptide microarray binding signal,[4]; [13],3.02e-05 ± 3.4e-07
B6,peptide microarray binding signal,"[1]; peptide region: H4 8-19, peptide modifications: H4K16ac H4R17me2a, binder concentration: 500 nM",0
same,peptide microarray binding signal,"[2]; peptide region: H4 8-19, peptide modifications: H4K16ac H4R17me2a, binder concentration: 100 nM",0.000283
same,peptide microarray binding signal,[3]; [14],1.89e-05 ± 2.2e-07
same,peptide microarray binding signal,[4]; [14],1.51e-05 ± 1.7e-07
B7,peptide microarray binding signal,"[1]; peptide region: H4 8-19, peptide modifications: H4R17me2a, binder concentration: 50 nM",0.00395 ± 0.00035
same,peptide microarray binding signal,"[1]; peptide region: H4 8-19, peptide modifications: H4R17me2a, binder concentration: 500 nM",0.00957 ± 0.00096
same,peptide microarray binding signal,"[2]; peptide region: H4 8-19, peptide modifications: H4R17me2a, binder concentration: 10 nM",0.00358 ± 3.8e-05
same,peptide microarray binding signal,"[2]; peptide region: H4 8-19, peptide modifications: H4R17me2a, binder concentration: 100 nM",0.0085 ± 0.00064
same,peptide microarray binding signal,[3]; [15],0.00051 ± 1.5e-05
same,peptide microarray binding signal,[3]; [16],0.000913 ± 1.6e-05
same,peptide microarray binding signal,[4]; [15],0.000483 ± 1.7e-05
same,peptide microarray binding signal,[4]; [16],0.00208 ± 0.00045
B8,peptide microarray binding signal,"[1]; peptide region: H4 1-13, peptide modifications: H4S1ph, binder concentration: 50 nM",0.00608 ± 0.0013
same,peptide microarray binding signal,"[1]; peptide region: H4 1-13, peptide modifications: H4S1ph, binder concentration: 500 nM",0.0121 ± 0.00045
same,peptide microarray binding signal,"[2]; peptide region: H4 1-13, peptide modifications: H4S1ph, binder concentration: 10 nM",0.00328 ± 0.00014
same,peptide microarray binding signal,"[2]; peptide region: H4 1-13, peptide modifications: H4S1ph, binder concentration: 100 nM",0.0039 ± 0.00041
same,peptide microarray binding signal,[3]; [17],0.00111 ± 0.00012
same,peptide microarray binding signal,[3]; [18],0.00131 ± 2.6e-05
same,peptide microarray binding signal,[4]; [17],0.000362 ± 6.3e-06
same,peptide microarray binding signal,[4]; [18],0.00075 ± 7.9e-06
B9,peptide microarray binding signal,"[1]; peptide region: H4 8-19, peptide modifications: H4K12ac, binder concentration: 50 nM",0.00743 ± 0.00047
same,peptide microarray binding signal,"[1]; peptide region: H4 8-19, peptide modifications: H4K12ac, binder concentration: 500 nM",0.0289 ± 0.0017
same,peptide microarray binding signal,"[2]; peptide region: H4 8-19, peptide modifications: H4K12ac, binder concentration: 10 nM",0.00352 ± 0.00036
same,peptide microarray binding signal,"[2]; peptide region: H4 8-19, peptide modifications: H4K12ac, binder concentration: 100 nM",0.0073 ± 0.00023
same,peptide microarray binding signal,[3]; [19],0.000189 ± 2e-06
same,peptide microarray binding signal,[3]; [20],0.00302 ± 6.8e-05
same,peptide microarray binding signal,[4]; [19],0.0031 ± 4e-05
same,peptide microarray binding signal,[4]; [20],0.00283 ± 0.00018
B10,peptide microarray binding signal,"[1]; peptide region: H4 8-19, peptide modifications: H4K16ac H4R17me2s, binder concentration: 500 nM",0.000286 ± 1.8e-05
same,peptide microarray binding signal,"[2]; peptide region: H4 8-19, peptide modifications: H4K16ac H4R17me2s, binder concentration: 100 nM",0.000283 ± 5.7e-06
same,peptide microarray binding signal,[3]; [21],5.66e-05
same,peptide microarray binding signal,[4]; [21],1.51e-05 ± 1.7e-07
B11,peptide microarray binding signal,"[1]; peptide region: H4 8-19, peptide modifications: H4K8ac, binder concentration: 50 nM",0.00652 ± 0.00063
same,peptide microarray binding signal,"[1]; peptide region: H4 8-19, peptide modifications: H4K8ac, binder concentration: 500 nM",0.0191 ± 0.0048
same,peptide microarray binding signal,"[2]; peptide region: H4 8-19, peptide modifications: H4K8ac, binder concentration: 10 nM",0.004 ± 0.00025
same,peptide microarray binding signal,"[2]; peptide region: H4 8-19, peptide modifications: H4K8ac, binder concentration: 100 nM",0.0126 ± 0.0039
same,peptide microarray binding signal,[3]; [22],0.000849 ± 0.00016
same,peptide microarray binding signal,[3]; [23],0.001712 ± 1.6e-05
same,peptide microarray binding signal,[4]; [22],0.000876 ± 7e-05
same,peptide microarray binding signal,[4]; [23],0.00121 ± 2.4e-05
